# Rows were chosen to be rich in hits. Some 1.2% of all compounds tested hit in one or more screens of this group.
# TRPV1 ag – HTS Assay for Compounds that Act as Agonists of the Vanilloid Receptor 1 | AID 540275, 2011 | 320,000 compounds, 0.19% hits | activation, % at 8.33 µM | TRPV1-expressing cells, Fluo-8 calcium influx, agonist mode; in the data active means activation above about 80%; inconclusive means between about 30% and that limit; further: 0% is about no effect
# Target sequence (Q8NER1 whole entry, looked up): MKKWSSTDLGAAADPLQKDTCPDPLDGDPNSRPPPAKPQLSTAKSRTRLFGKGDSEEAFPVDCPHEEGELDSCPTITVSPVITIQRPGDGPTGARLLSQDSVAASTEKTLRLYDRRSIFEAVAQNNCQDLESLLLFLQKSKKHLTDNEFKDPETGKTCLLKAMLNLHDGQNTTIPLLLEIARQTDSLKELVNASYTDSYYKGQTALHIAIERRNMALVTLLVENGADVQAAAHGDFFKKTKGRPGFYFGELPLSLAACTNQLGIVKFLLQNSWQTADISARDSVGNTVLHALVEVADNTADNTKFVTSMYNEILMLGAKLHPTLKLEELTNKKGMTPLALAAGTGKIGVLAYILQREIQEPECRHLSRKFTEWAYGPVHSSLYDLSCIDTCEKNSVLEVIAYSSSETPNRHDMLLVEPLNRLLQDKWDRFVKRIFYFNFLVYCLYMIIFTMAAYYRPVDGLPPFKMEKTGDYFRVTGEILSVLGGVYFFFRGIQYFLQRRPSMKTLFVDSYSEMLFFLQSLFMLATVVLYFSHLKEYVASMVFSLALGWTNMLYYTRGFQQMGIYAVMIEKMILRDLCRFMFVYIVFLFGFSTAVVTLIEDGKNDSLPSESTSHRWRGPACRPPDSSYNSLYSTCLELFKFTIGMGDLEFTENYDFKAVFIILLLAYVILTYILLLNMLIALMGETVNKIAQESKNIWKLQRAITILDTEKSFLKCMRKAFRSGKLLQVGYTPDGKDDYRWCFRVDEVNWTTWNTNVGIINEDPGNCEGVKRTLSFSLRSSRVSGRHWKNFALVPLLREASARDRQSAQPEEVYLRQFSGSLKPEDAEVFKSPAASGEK
#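 TRPV1-expressing cells were cultured overnight at 35.5C and loaded with Fluo-8 calcium dye for 40 to 90 min at room temperature. After a 10 s baseline, compound was added and calcium influx was read kinetically for 3 min (ex 480/em 520 nm).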
# TRPV1 PAM – HTS Assay for Compounds that Act as Potentiators of the Vanilloid Receptor 1; Transient receptor potential cation channel subfamily V member 1 (Homo sapiens), Q8NER1; potentiation, % at 8.33 µM; TRPV1-expressing cells, Fluo-8 calcium influx, capsaicin EC20 potentiation; 320,000 compounds, 0.02% hits; in the data active means potentiation above about 80%; inconclusive means between about 30% and that limit; further: 0% is about no effect
#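 Cells expressing TRPV1 were dye-loaded with Fluo-8 and read kinetically: 10 s baseline, 3 min after compound (agonist portion), then 2 min after EC20 capsaicin (allosteric enhancer portion). Calcium-bound dye fluorescence at 480/520 nm.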
# KCNH2 WT inh – qHTS for Inhibitors of KCHN2 3.1: Wildtype qHTS. Voltage-gated inwardly rectifying potassium channel KCNH2 (Homo sapiens), Q12809. U2OS, BacMam KCNH2, thallium flux FluxOr; active compounds read low. activity change, % at 1.84 µM. 340,000 compounds, 0.37% hits. AID 720551, 2013;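 active means maximum activity change below -70%; inconclusive means maximum activity change between -70% and -50%; inactive means maximum activity change above -50%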; further: on the % scale 0 is the no-effect control and ±100 the full control effect
#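 U2OS cells were transduced with wild-type KCNH2 virus (2.03 x 10^8 / mL) for 4 h at room temperature, then cultured overnight at 37 C. Thallium flux was read with FluxOr dye. Rate constants were normalized to DMSO controls.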
# KCNH2 3.1 block – qHTS for Inhibitors of KCHN2 3.1: Mutant qHTS | 340,000 compounds, 0.95% hits | AID 720553, 2013 | activity change, % (tested at about 1.8 µM) | Potassium voltage-gated channel subfamily H member 2, brain isoform KCNH2 3.1 (human) | U2OS KCNH2 3.1, thallium flux FluxOr; active compounds read low;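 active means maximum activity change below -70%; inconclusive means maximum activity change from -70% to -50%; inactive means maximum activity change above -50%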;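 further: thallium influx rate constant from kinetic fluorescence after stimulation buffer; on the % scale 0 is the no-effect control and ±100 the full control effect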
#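 Steps: virus added to U2OS suspension (4 h, RT, dark); medium with 10% FBS added, cells plated, 37 C overnight; FluxOr/Red40 loading buffer 45 min RT; stimulation buffer, 2 min kinetic read; rate constant normalized.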
# Starred values were filed as active, the others as inactive; ? = inconclusive; / = no result shown; ! = a repeat was not active.
SMILES,TRPV1 ag,TRPV1 PAM,KCNH2 WT inh,KCNH2 3.1 block
Cc1ccc(Nc2nc(N)nc(CN3CCN(Cc4ccc5c(c4)OCO5)CC3)n2)cc1,-1,-7,-44,-80*
CCCCNc1c(-c2ccc(OC)c(SC(C)CC)c2)nc2ccc(C)cn12 (stereo not drawn),/,/,-6,-47
Oc1ccc(-c2nccs2)cc1,/,/,16,-120*
COc1ccc(C(=O)Nc2ccc(C3=NNC(=O)CC3C)cc2NC(=O)c2ccc(OC)cc2)cc1 (stereo not drawn),84*,-3,-5,-2
COc1ccc(CNC(=O)CCSc2ccc(F)cc2)cc1OC,84*,-12,/,25
O=C(Nc1cccc(S(=O)(=O)N2CCCC2)c1)c1ccc2c(c1)OCO2,-7,-3,-1,0
Cc1cc(C)cc(C(=O)N(CCc2ccccc2)C2CC3CCC(C2)N3C)c1 (stereo not drawn),3,-8,-8,-88*
CCN1CCc2nc3ccccc3c(C(=O)Nc3ccc(F)cc3)c2C1,0,-8,?,-83*
Fc1ccc2c(c1)Sc1ccc(Cl)cc1CC2N1CCN(CCC2OCCO2)CC1 (stereo not drawn),/,/,-3,-95*
O=C1NC(=O)C2(CCCCCC2)N1,/,/,-3,-4
Cc1cc2nc(C3CCN(CC4COc5ccccc5O4)CC3)[nH]c2cc1C (stereo not drawn),8,0,-73*,-79*
CNC(=O)C[C@@H]1C(=O)N(c2ccc(Br)cc2)CC1(C)C,/,/,1,-22
CCc1ccccc1NC(=O)CNC(=O)CSC(=S)N1CCCC1,-4,4,4,3
O=C(CN1CCN(CC(=O)c2ccc(Cl)cc2)CC1)c1ccc(Cl)cc1,/,/,4,-5
CC(=O)Nc1ccc(SC[C@H](Cc2ccccc2)N2CC[C@@H](C(C)(C)C)CCC2=O)cc1,?,16,-13,-97*
COc1cc(C(=O)N(CCc2ccccc2)C2=CC3CCC(C2)N3C)cc(OC)c1OC (stereo not drawn),1,13,1,1
COc1ccccc1/C=C/C(=O)Nc1cccnc1Cl,?,-13,-2,12
COc1ccc(C(C#N)=Cc2ccc(N(C)CCC#N)cc2)cc1,/,/,-8,-10
CCCCC(=O)Nc1ccc(C(=O)NNC(=O)c2ccco2)cc1,1,2,-154*,-13
CCOC(=O)C1=C(COC(=O)c2ccc(Cl)nc2)NC(=O)NC1C (stereo not drawn),/,/,-11,-27
O=C(Cn1cc(Cl)ccc1=O)c1ccc(Cl)cc1,8,-4,-134*,/
COc1cccc(C=NNC(=S)NN=Cc2cccc(OC)c2OC)c1OC,/,/,0,-1
CC(C)C[C@@H](CSc1ccccc1)N1CCN(CCc2ccccc2)CCC1=O,7,1,-77*,-101*
COc1ccc(/C=C2\SC(=O)N=C2N)cc1,-14,29,-214*,-16
COc1ccc(/C=C2\SC(N3CCCCC3)=NC2=O)cc1,-2,0,-12,9
SMILES,TRPV1 ag,TRPV1 PAM,KCNH2 WT inh,KCNH2 3.1 block
O=C(c1cnsn1)N1CCC(CO)(Cc2ccc(Cl)cc2)CC1,-1,24,-1,-24
Cc1sc2ncnc(NCC3(N4CCOCC4)CCCCC3)c2c1C,-2,-2,-19,-72*
Cc1ccc(/C=N/N2CCN(c3ccccc3)CC2)cc1,1,0,7,6
COc1ccc(N2CCN(Cc3nc(N)nc(Nc4ccc(C)c(Cl)c4)n3)CC2)cc1,-1,7,31,-73*
N=C1/C(=C/c2coc3ccccc3c2=O)C(=O)N=C2SC(c3ccco3)=NN12,7,4,-10,-32
CCn1c(COc2ccccc2)nnc1SCC(=O)NC1CCCCC1,-8,19,-176*,-5
CSc1ccc(CN2CCC(n3nccc3NC(=O)c3ccccc3C)CC2)cc1,-3,26,-126*,-123*
Cc1nn(-c2ccccc2)c(C)c1C(=O)N1CCN(S(=O)(=O)c2ccccc2)CC1,1,17,8,17
CCN(Cc1ccccc1)C(=O)CSc1ccccc1C(=O)O,0,1,-233*,-176*
CCCCCC(=O)N1CC2(CC(c3cccc(NC(=O)COc4ccc(Cl)cc4)c3)=NO2)C[C@@H]1C(N)=O (stereo partly drawn),0,22,-91*,-74*
CCOC(=O)C1CCN(C(=O)c2ccc3c(=O)n4nc(Nc5cc(C)ccc5C)sc4nc3c2)CC1,1,7,13,0
CCc1nc(N2CCN(C(=O)CCCl)CC2)c2c3c(sc2n1)CCCC3,/,/,-8,1
COc1ccc(C(=O)NC(=S)NNC(=O)c2ccccc2O)cc1,4,11,-2,-83*
O=C(Nc1ccccc1Oc1cccnc1)C1CCCN(C/C=C/c2ccc(F)cc2)C1 (stereo not drawn),4,-4,-98*,-93*
COc1ccc(Cl)cc1NC(=O)C(C)N1CCN(C/C=C/c2ccccc2)CC1 (stereo not drawn),4,-1,-75*,-93*
c1ccc(CN2CCC(Nc3nc(-c4cccs4)nc4ccccc34)CC2)cc1,-4,5,/,-73*
CCOc1nc(Nc2ccc(F)cc2)nc(N2CCN(c3ccc(OC)cc3)CC2)n1,5,-10,-3,?
COc1cc(CNC[C@H]2O[C@@H](n3ccc(N)nc3=O)[C@H](O)[C@@H]2O)ccc1OCc1cccc(Cl)c1,/,/,0,9
c1ccc(N2CCN(c3ccccc3)C2c2cccs2)cc1,0,?,-132*,3
C[C@@H]1CN([C@H](C)CO)C(=O)c2cc(Br)cnc2O[C@@H]1CN(C)C(=O)NC1CCCC1,/,/,-8,-11
C=C[C@]1(C)C[C@@H](OC(=O)CSCCN(CC)CC)[C@]2(C)C(C)CC[C@]3(CCC(=O)[C@H]32)[C@@H](C)[C@@H]1O (stereo partly drawn),2,-2,6,?
COc1cc(Br)cc(CN2CCN(C/C=C/c3ccccc3)CC2)c1O,10,-4,-24,-71*
CC1CCN(CCCCOc2ccc(C(C)(C)C)cc2)CC1,-2,1,-20,-75*

# Assay outcomes from PubChem.
